Assay outcomes: PubChem, National Center for Advancing Translational Sciences (NCATS)
Most compounds without a hit are left out; they make up all but 7.5% or so of the library.
SMN2 splice up: qHTS Assay for Enhancers of SMN2 Splice Variant Expression. HEK293 SMN2-luciferase splicing reporter, luminescence, 30-36 h. Potency, µM (top dose mostly 46.1 µM), for the others: at the top dose activity change, positive = activation, hits mostly activators. hit rate 2.8% among 210,000; also: % of control where 0% means no effect; nearly all actives have a fitted effect of over 55% in size
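HEK293 cells carry an SMN2 minigene-luciferase reporter in which exon 7 inclusion puts luciferase in frame. Cells were seeded at 2000 cells/well, attached for 10-12 hours, then exposed to compounds for 30-36 hours at 37C before ONE-Glo luminescence.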
FLuc modulator: qHTS profiling assay for firefly luciferase inhibitor/activator using purifed enzyme and Km concentrations of substrates (counterscreen for miR-21 project). purified FLuc, Km substrates, luminescence inhibition. hit rate 6.9% among 360,000. Luciferin 4-monooxygenase (Photinus pyralis), P08659. Potency, µM (highest dose often 57.5 µM), for inactives: top-dose activity change, negative = inhibition, usual class: inhibitors;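 also: plate controls were vehicle for no effect and reference inhibitor for full effect; nearly all actives have a fitted effect of over 55% in size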
Target sequence (P08659 whole entry, looked up): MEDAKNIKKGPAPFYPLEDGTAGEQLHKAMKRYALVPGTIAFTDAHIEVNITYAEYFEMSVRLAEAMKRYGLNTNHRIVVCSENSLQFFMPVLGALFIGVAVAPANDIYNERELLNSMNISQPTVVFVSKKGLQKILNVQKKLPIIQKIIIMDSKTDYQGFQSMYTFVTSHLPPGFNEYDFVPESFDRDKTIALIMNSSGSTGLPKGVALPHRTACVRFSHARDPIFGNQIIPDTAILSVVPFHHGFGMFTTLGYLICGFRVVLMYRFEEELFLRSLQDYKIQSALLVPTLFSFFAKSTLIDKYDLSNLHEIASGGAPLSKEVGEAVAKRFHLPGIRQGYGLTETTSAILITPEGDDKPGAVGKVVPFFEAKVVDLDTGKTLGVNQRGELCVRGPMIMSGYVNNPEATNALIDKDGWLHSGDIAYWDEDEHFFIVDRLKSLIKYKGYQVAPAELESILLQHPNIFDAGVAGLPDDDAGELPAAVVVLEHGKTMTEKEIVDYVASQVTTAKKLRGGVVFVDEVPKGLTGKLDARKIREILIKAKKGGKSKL
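Biochemical qHTS of compounds, final roughly 60 µM downward over six points, against 10 nM purified firefly luciferase using Km concentrations of substrates (10 uM D-luciferin, 10 uM ATP) in Tris acetate pH 7.5 buffer; luminescence output.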
Luc counter: Counterscreen for Luciferase (Kinase-Glo TM) Inhibition. Luciferin 4-monooxygenase (Photuris pensylvanica), Q27757. Kinase-Glo luciferase, ATP luminescence, 8 min. Potency, µM (top dose mostly 38.3 µM), for the others: at the top dose activity change, negative = inhibition, usual class: inhibitors. hit rate 0.28% among 200,000; also: % is scaled to controls: 0 for no effect and ±100 for the full control effect; nearly all actives have a fitted effect of over 60% in size
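Compounds were added to a substrate mix at pH 7.2 (50 mM imidazole, 10 uM ATP, within the enzyme's linear range), followed by Kinase-Glo detection reagent; luminescence was measured after 8 minutes at ambient temperature.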
Rab9 promoter act: qHTS Assay for Rab9 Promoter Activators | Potency, µM (top dose mostly 9.22 µM), for inactives: top-dose activation, negative = inhibition, usual class: activators | hit rate 2.8% among 320,000 | Huh7 Rab9 promoter-luciferase reporter, luminescence, 24 h; also: % of control where 0% means no effect; nearly all actives have a fitted effect of over 60% in size
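Steps: seed 1500 Huh7 Rab9-luc cells per well, rest 2 h at 37 °C; add compound in DMSO; incubate 24 h; add luciferase reagent, 10 min ambient; read luminescence.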
NPC1 prom act: qHTS Assay for NPC1 Promoter Activators; Huh7 NPC1 promoter luciferase reporter, 24 h; Potency, µM (top dose mostly 9.22 µM), for the others: at the highest dose activation, usual class: activators; hit rate 2.4% among 320,000; also: % of control where 0% means no effect; nearly all actives have a fitted effect of over 60% in size
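Cells: Huh7 expressing luciferase under the NPC1 promoter, 1500/well. Seeded 2 h, compound added, incubated 24 h at 37 °C. Luciferase reagent, 10 min ambient, then luminescence.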
ELG1 genotoxic: qHTS screen for small molecules that induce genotoxicity in human embryonic kidney (HEK293T) cells expressing luciferase-tagged ELG1; hit rate 1.3% among 330,000; HEK293T ELG1-luciferase reporter, luminescence, 16 h; Potency, µM (doses to about 46 µM), without a hit: at the highest dose activity change, positive = activation, actives largely listed as activators; also: % of control where 0% means no effect; nearly all actives have a fitted effect of over 60% in size
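After overnight (16 hr) compound treatment at 37 °C, ELG1-luciferase HEK293T cells were lysed with ONE-Glo; luminescence quantified 30 min later at room temperature.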
An asterisk follows results filed as active; ? = inconclusive; / = not tested or not shown; ! = a repeat was not active. Calls follow the shape of the dose curve; as a rule, active = well fitted curve in the direction sought with a large enough effect; inconclusive = small, poorly fitted or top-dose-only effect, or another doubt; inactive = no such curve, though single readings can be large; an effect the other way counts as inactive or inconclusive. Potency is read from the fitted curve at half-maximal effect.

SMILES	SMN2 splice up	FLuc modulator	Luc counter	Rab9 promoter act	NPC1 prom act	ELG1 genotoxic
CC(=O)Nc1ccc(S(=O)(=O)N2CCN(CC(=O)N3CCOCC3)CC2)cc1	/	1%	/	0%	3%	0%
O=C(Nc1cccc(F)c1)c1ccc(-c2ccccc2Cl)o1	11µM*	9.5µM*	-11%	-2%	-2%	?
CNc1nnc(-c2ccc(OC)cc2)s1	13µM*	12µM*	-15%	3.2µM*	2.8µM*	16µM*
CCc1c(C)nc2cc(-c3cccc(Br)c3)[nH]n2c1=O	/	12µM*	/	?	?	11%
CCCCCc1nnc(NC(=O)Cn2cnc3ccccc3c2=O)s1	-21%	15%	3%	2%	-1%	-1%
CCN1C(=O)[C@H]2[C@H]3CN=C(SCc4ccc(C)cc4)N3[C@@](C)(C(=O)OC)[C@H]2C1=O	/	/	/	/	/	7%
CC1=N/C(=C\c2ccc([N+](=O)[O-])cc2)C(=O)N1c1ccc(F)cc1F	/	7.6µM*	/	-1%	-4%	-1%
COc1cc(C(=O)NCc2ccncc2)cc(OC)c1OC	/	1%	-5%	-1%	-1%	4%
O=C(CSc1ncn[nH]1)N/N=C/c1ccc(Br)cc1	/	15µM*	/	0%	1%	1%
c1ccc(CSc2nnc(C3CCNCC3)o2)cc1	/	0%	/	/	/	/
CSc1ccc(/C=N/NC(=O)c2cc(O)cc(O)c2)cc1	?	9.5µM*	?	?	?	?
CS(=O)(=O)c1ccc2nc(NC(=O)c3ccc(=O)[nH]c3)sc2c1	/	6.7µM*	/	7%	-7%	6%
O=C(COc1ccc(Cl)cc1Cl)N1CCN(C(=O)c2ccco2)CC1	/	2%	/	-6%	-7%	-3%
O=C(NCC1CCCO1)c1c[nH]c2ccc(S(=O)(=O)Nc3ccc(F)cc3F)cc2c1=O (stereo not given)	2%	?	/	/	/	/
c1ccc(Nc2ncnc3c2oc2ccccc23)cc1	0%	21µM*	1%	/	/	/
COc1ccc2c(c1)c1c(c(=O)n(-c3cc(Cl)ccc3C)c(=O)n1CC(=O)N1CCCC1)n2C	/	-3%	/	/	/	/
CN(C)c1ccc(C(=O)c2ccc(O)cc2O)cc1	?	11µM*	-3%	21%	?	?
CCc1ccc(Nc2ncc3c(n2)CC(C)CC3=O)cc1 (stereo not given)	/	?	-5%	1.3µM*	2µM*	?
Nc1cc(-c2ccccc2)nn1Cc1ccccc1	-44%	-7%	3%	-8%	9%	0%
O=C(Nc1ccccc1)C(=O)Nc1ccc2c(c1)N(C(=O)C1CC1)CCC2	/	3.4µM*	/	1.1µM*	1.1µM*	1.6µM*
COc1ccccc1NC1=Nc2cccc3cccc1c23	/	19µM*	/	-1%	2%	-1%
CN(C)c1ccc(CNC(=O)C2COc3ccccc3C2)cc1 (stereo not given)	/	-16%	/	/	/	/
C/C(=N\Nc1ccc(Cl)c(C(=O)O)c1)c1cccc([N+](=O)[O-])c1	/	19µM*	/	?	?	17%
Cc1ccccc1-c1nnc(SCC(=O)N2CCCC2)o1	/	17µM*	/	?	?	?
COC(=O)c1c(NC(=O)c2ccc(C)o2)sc2c1CCCCC2	14µM*	12µM*	-2%	3.5µM*	3.5µM*	10µM*
SMILES	SMN2 splice up	FLuc modulator	Luc counter	Rab9 promoter act	NPC1 prom act	ELG1 genotoxic
Cn1c(/C=C/c2ccccc2)nc2ccccc2c1=O	/	?	/	?	?	5%
COc1ccc(-n2ccnc(NCCc3ccc(S(N)(=O)=O)cc3)c2=O)cc1	/	-6%	/	/	/	/
COc1ccc(OCC(=O)N/N=C2\CCCCc3ccccc32)cc1	-7%	-7%	0%	-3%	0%	-2%
Cc1ccc2c(c1)N(C(=O)N1CCC(C(=O)NCCC3=CCCCC3)CC1)CC(C)O2 (stereo not given)	/	-19%	/	/	/	/
O=C(Nc1cccc(-c2nnco2)c1)c1cccs1	/	-27%	/	0%	3%	-1%
O=C(O)c1ccc2c(c1)C(=O)N(c1cccc(-c3nc4ccccc4s3)c1)C2=O	/	2.4µM*	0%	-7%	1%	6%
